For 14 compounds, outcome and inhibition results are on record in PubChem BioAssay.

Test [1] relates to TRPC4 beta (transient receptor potential cation channel C4), mouse. Nature of the test: activators of mouse TRPC4 channel, confirmation, cell-based, Fluo4 calcium, HEK293 TRPC4beta/mu-opioid, duplicates, 10 µM (AID 2426;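 active = fluorescence ratio normalized to control raised more than 50% in primary screen plus both repeat runs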). Conditions: Fluo4 calcium fluorescence, at 10 µM; active compounds read high.
Test [2] has as its system transient receptor potential cation channel C4 beta (TRPC4), mouse. Nature of the test: activators of mouse TRPC4 channel, confirmation, cell-based, second round, Fluo4, HEK293 TRPC4beta/mu-opioid, 1 µM (AID 2461;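 active = primary screen active and over 50% activation in each of two duplicate runs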). Conditions: Fluo4 calcium fluorescence, at 1 µM; active compounds read high.
Test [3] relates to TRPC4 (transient receptor potential cation channel C4 beta), mouse. Nature of the test: positive allosteric modulators of mouse TRPC4, confirmation, cell-based, second round, Fluo-4, HEK293 TRPC4beta/mu-opioid, 1 µM (AID 2554;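 active = primary screen hit whose fluorescence ratio, in both repeats, exceeds the weak agonist control mean by 3 SD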). The note with it: DAMGO EC20, Fluo-4 calcium flux, at 1 µM; active compounds read high.
For test [4], the system named is TRPC4 beta (transient receptor potential cation channel C4), mouse. As to the kind of experiment: positive allosteric modulators of mouse TRPC4, confirmation, cell-based, Fluo-4, HEK293 TRPC4beta/mu-opioid (AID 2555;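 active = primary screen hit whose calcium fluorescence ratio, in both repeats, exceeds the weak agonist control mean by 3 SD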). The note with it: DAMGO EC20, Fluo-4 calcium flux, at 10 µM; active compounds read high.
Test [5] has as its target Short transient receptor potential channel 4 (Mus musculus) (UniProt Q9QUQ5). As to the kind of experiment: inhibitors of mouse TRPC4 channel, confirmation, cell-based, Fluo4, HEK293 TRPC4beta/mu-opioid (AID 2636). The note with it: DAMGO, Fluo4 calcium flux, at 10 µM; active compounds read high.
Test [6] has the same target. Nature of the test: inhibitors of mouse TRPC4 channel, confirmation, cell-based, second round, Fluo4, HEK293 TRPC4beta/mu-opioid, 1 µM (AID 2637;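 active = calcium signal ratio cut to more than 3 SD under the fully stimulated control mean yet still positive, in both repeats and the primary screen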;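 as to inhibition: percent of integrated ratio relative to wells lacking test compound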). The note with it: Fluo4 calcium flux, DAMGO, at 1 µM; active compounds read high.
Test [7] has the same target. As to the kind of experiment: mouse TRPC4 channel activators, dose response, cell-based, HEK293 TRPC4/mu-opioid, Fluo-4 calcium (AID 434937;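 active = primary screen activator hit with a dose response curve and TRPC4 channel activation at any tested dose; inactive = no activation, no dose response, or not a primary hit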).
For test [8] the target is unchanged. As to the kind of experiment: TRPC4 positive allosteric modulators, dose response, cell-based, HEK293 TRPC4/mu-opioid, Fluo-4 calcium, EC20 DAMGO (AID 434941;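 active = earlier screen potentiator hit that boosts the TRPC4 ion channel at some dose, with a dose response; inactive = no potentiation, no dose response, or not a prior hit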;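 also: calcium entry triggered by an EC20 dose of DAMGO at the co-expressed mu-opioid receptor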).
Test [9] addresses Short transient receptor potential channel 6 (Mus musculus) (UniProt Q61143). Nature of the test: inhibition of mouse TRPC6 channel, confirmation, selectivity assay for TRPC4 inhibitor project, cell-based, HEK293, membrane potential dye, duplicate (AID 434948;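 active = active in primary screen and both duplicates, each dropping signal beyond three positive-control SD with fluorescence still positive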). The note with it: HEK293 TRPC6, membrane potential dye fluorescence, at 10 µM, stimulated with maximal-effect acetylcholine; active compounds read high.

For test [10] the target is unchanged. As to the kind of experiment: activation of mouse TRPC6 channel, confirmation, selectivity assay for TRPC4 activator project, cell-based, HEK293, membrane potential dye, duplicate (AID 434950;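 active = membrane potential signal rise above negative control mean plus 3 SD in both duplicates, also active in the earlier TRPC4 screen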). The note with it: HEK293 TRPC6, membrane potential fluorescence, at 10 µM; active compounds read high.
For test [11] the target is unchanged. Nature of the test: TRPC6 potentiation by TRPC4 potentiator hits, confirmation, selectivity assay for TRPC4 potentiator project, HEK293 cells, membrane potential dye, duplicate (AID 434952;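 active = compound raising the membrane signal above positive-control mean plus 3 SD in both repeats, and a primary screen hit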). The note with it: HEK293 TRPC6, membrane potential dye fluorescence, at 10 µM, maximal acetylcholine added after compound; active compounds read high.
The target of test [12] is Short transient receptor potential channel 4 (Mus musculus) (UniProt Q9QUQ5). As to the kind of experiment: calcium flux activators in TRPC4/5HT1a cells, counter-screen for TRPC4 activator project, cell-based, second counter screen, HEK293 TRPC4/5HT1a, Fluo-4 (AID 434977;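 active = calcium signal rise above buffer-control mean plus 5 SD in both duplicates, and also a hit in the primary screen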). The note with it: Fluo-4 calcium flux, at 10 µM; active compounds read high.
Short transient receptor potential channel 4 (Mus musculus), sequence (Q9QUQ5 whole entry, looked up): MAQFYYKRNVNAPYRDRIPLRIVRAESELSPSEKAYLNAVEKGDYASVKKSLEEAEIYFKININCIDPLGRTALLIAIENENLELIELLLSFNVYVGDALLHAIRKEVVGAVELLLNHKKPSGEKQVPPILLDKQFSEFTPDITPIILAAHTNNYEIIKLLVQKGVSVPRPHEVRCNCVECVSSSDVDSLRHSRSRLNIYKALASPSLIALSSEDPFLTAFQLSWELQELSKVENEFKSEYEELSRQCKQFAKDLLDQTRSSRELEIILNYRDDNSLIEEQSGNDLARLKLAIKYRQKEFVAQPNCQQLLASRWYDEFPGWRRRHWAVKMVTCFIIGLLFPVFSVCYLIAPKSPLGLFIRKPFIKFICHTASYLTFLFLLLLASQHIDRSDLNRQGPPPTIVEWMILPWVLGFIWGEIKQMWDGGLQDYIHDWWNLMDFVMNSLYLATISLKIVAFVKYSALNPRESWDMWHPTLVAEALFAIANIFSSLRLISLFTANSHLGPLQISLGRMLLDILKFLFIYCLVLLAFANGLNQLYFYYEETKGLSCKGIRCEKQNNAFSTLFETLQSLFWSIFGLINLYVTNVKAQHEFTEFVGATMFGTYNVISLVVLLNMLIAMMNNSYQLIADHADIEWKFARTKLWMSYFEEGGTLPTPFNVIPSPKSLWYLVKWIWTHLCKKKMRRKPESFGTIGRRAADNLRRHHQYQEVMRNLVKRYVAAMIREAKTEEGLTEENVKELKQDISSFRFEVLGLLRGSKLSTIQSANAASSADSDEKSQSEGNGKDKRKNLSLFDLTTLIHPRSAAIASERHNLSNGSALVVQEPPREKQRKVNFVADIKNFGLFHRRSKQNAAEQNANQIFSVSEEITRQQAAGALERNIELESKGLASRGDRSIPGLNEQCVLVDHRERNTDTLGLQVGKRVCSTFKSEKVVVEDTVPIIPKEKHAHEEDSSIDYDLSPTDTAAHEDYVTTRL
Test [13] can be described thus: calcium flux inhibitors in TRPC4/5HT1a cells, confirmation, counter-screen for TRPC4 inhibitor project, cell-based, second counter screen, HEK293 TRPC4/5HT1a, Fluo-4 (AID 434978;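 active = primary screen active whose calcium signal fell more than 3 SD beyond the full-serotonin control mean in both duplicate plates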;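 as to outcome: serotonin given first at submaximal then at maximal dose after compound preincubation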). Conditions: Fluo-4 calcium flux, at 10 µM, serotonin added to trigger calcium flux; active compounds read high.
Test [14] has as its system TRPC4 (mouse), co-expressed with 5HT1a in HEK293. As to the kind of experiment: calcium flux potentiators in TRPC4/5HT1a cells, confirmation, counter-screen for TRPC4 potentiator project, cell-based, second counter screen, HEK293 TRPC4/5HT1a, Fluo-4 (AID 434979;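 active = signal rise over 3 SD above mean of control wells given weak agonist, in both repeats and first screen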). Conditions: Fluo-4 calcium flux, at 10 µM, serotonin added at its EC20 dose; active compounds read high.
Test [15] can be described thus: calcium flux activation in mu-opioid HEK293 cells, confirmation, counter-screen for TRPC4 activator project, cell-based, HEK293 mu-opioid receptor line (AID 449723;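 active = hit in primary screen, with calcium signal over 5 SD above buffer well mean in both duplicates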;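 also: counter screen cells carry the mu-opioid receptor alone and lack TRPC4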). The note with it: Fluo-4 calcium fluorescence, at 10 µM; active compounds read high.
The nature of test [16]: calcium flux enhancement in mu-opioid HEK293 cells, confirmation, counter-screen for TRPC4 allosteric potentiator project, cell-based, HEK293 mu-opioid receptor line (AID 449724;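 active = calcium signal rise more than 3 SD above the low-dose agonist control mean, in both duplicate plates and the primary screen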;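 also: HEK293 cells carrying mu-opioid receptor only with no TRPC4 channel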). Conditions: Fluo-4 calcium flux, at 10 µM, compound added before EC20 DAMGO stimulus; active compounds read high.

For some assays here: Results with a measured potency or affinity are listed apart. Calls of active or inactive are those of the source.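 The calls were made as follows, unless noted: active = calcium signal cut by more than 3 SD below the full-agonist control yet still positive, in both repeats and the earlier primary screen; inactive = the rest.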

Short transient receptor potential channel 6 (Mus musculus), sequence (Q61143 whole entry, looked up): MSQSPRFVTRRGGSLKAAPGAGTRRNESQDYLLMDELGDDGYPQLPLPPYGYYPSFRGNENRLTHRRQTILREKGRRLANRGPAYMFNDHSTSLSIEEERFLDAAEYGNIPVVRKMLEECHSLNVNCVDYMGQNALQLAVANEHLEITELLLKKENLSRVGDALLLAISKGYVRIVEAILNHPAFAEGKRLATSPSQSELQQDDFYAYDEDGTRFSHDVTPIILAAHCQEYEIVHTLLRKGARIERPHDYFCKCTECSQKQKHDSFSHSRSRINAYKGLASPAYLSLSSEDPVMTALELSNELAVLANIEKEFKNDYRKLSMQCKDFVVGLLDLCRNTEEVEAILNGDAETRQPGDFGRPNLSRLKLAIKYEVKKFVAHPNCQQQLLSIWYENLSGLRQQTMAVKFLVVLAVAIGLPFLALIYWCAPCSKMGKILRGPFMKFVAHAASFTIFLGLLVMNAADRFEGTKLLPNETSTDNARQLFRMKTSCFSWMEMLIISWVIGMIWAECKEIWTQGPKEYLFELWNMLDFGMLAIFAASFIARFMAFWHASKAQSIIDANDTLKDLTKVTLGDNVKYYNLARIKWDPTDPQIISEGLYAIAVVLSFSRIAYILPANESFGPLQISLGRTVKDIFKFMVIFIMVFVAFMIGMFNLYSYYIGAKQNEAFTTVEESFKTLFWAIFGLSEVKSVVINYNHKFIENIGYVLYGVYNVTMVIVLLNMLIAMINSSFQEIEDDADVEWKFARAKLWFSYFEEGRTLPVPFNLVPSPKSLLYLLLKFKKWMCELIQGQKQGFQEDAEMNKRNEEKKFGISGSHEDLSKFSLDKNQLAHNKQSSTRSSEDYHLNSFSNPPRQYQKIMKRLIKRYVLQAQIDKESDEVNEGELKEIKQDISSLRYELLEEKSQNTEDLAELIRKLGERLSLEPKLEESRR

Turning to `COc1ccc(F)cc1C(=O)C1CCCN(Cc2ccc3c(c2)OCCO3)C1` (centres undefined), the outcome in test [1], in test [2], in test [3], in test [4], in test [6] and in test [7] was inactive. Further, the result in [8], in test [9], in test [10], in test [11], in [12] and in test [14] was inactive. The result in test [15] and in test [16] was inactive. For the same compound, the inhibition in [5] is 94% (active); in test [13], 38.7% (active).

Regarding `CCOC(=O)c1c(NC(=O)C(C)Sc2nnc(C)c(=O)[nH]2)sc2c1CCCC2` (centres undefined), the result in [1], in test [2], in [3], in test [4], in [7] and in test [8] was inactive. Moreover, the outcome in test [9], in [10], in [11], in test [12], in [14] and in [15] was inactive. Also, in test [16], the outcome was inactive. In addition, the inhibition in test [5] is 77% (active); in [6], 87% (active); in test [13], 28.1% (active).

On to `CCOC(=O)C1(Cc2cccc(OC)c2)CCN(Cc2ccc(OC)c(O)c2)CC1`, for which the outcome in test [1], in test [2], in test [3], in [4], in [5] and in [6] was inactive. Besides, the outcome in test [7], in test [8], in test [9], in test [10], in [11] and in [12] was inactive. The outcome in [13], in test [14], in test [15] and in test [16] was inactive.

For `COc1ccc(C(CNC(=O)c2oc3ccc(F)cc3c2C)N2CCCCC2)cc1` (centres undefined), the result in test [1], in test [2], in test [3], in test [4], in test [6] and in test [7] was inactive. The outcome in test [8], in test [9], in test [10], in test [11], in [12] and in test [13] was inactive. For the same compound, the outcome in [14], in test [15] and in test [16] was inactive. The inhibition in test [5] is 98% (active).

`COc1ccc(C(=O)Nc2nc(-c3cccs3)cs2)cc1`: the result in [1], in test [2], in test [3], in [4], in [6] and in test [7] was inactive. The result in test [8], in [9], in test [10], in test [11], in test [12] and in [14] was inactive. Further, the outcome in test [15] and in test [16] was inactive. The inhibition in [5] was 85% (active); in [13], 36.4% (active).

As to `Clc1ccc(-c2csc3ncnc(NCCN4CCOCC4)c23)cc1`, the result in test [1], in [2], in [3], in [4], in [7] and in test [8] was inactive. Also, the outcome in [9], in [10], in [11], in [12], in [14] and in test [15] was inactive. Further, the outcome in test [16] was inactive. Moreover, the inhibition is 79% (active) in test [5], 50% (active) in test [6] and 38% (active) in test [13].

In the case of `CCC(O)(c1ccc(OC)cc1)C(CN1CCOCC1)c1ccccc1` (centres undefined), the result in test [1], in test [2], in test [3], in [4], in [7] and in [8] was inactive. In addition, the outcome in test [9], in [10], in [11], in [12], in test [14] and in [15] was inactive. The outcome in [16] was inactive. Also, the inhibition in test [5] is 92% (active); in test [6] it was 52% (active); in [13] it was 14.9% (active).

In the case of `COc1cc(OC)c(C2N(C)c3ccccc3N2C)cc1OC`, the result in [1], in test [2], in test [3], in test [4], in test [6] and in test [7] was inactive. In addition, the outcome in test [8], in [9], in test [10], in [11], in [12] and in [13] was inactive. The result in test [14], in test [15] and in test [16] was inactive. Further, in test [5], the inhibition is 77% (active).

As for `S=C(Nc1ccccc1)Nc1cc(Cl)ccc1Oc1ccccc1`, the result in test [1], in [2], in test [3], in test [4], in test [6] and in test [7] was inactive. The outcome in test [8], in [9], in test [10], in test [11], in test [12] and in test [14] was inactive. Further, the outcome in [15] and in test [16] was inactive. Also, the inhibition in [5] is 78% (active); in test [13], 40.2% (active).

Consider `Cc1c(N)c(C(C)(C)C)cc(C(C)(C)C)c1[N+](=O)[O-]`, for which the outcome in [1], in test [2], in test [3], in test [4], in [6] and in [7] was inactive. Further, the outcome in test [8], in [9], in [10], in [11], in [12] and in test [14] was inactive. Further, the outcome in [15] and in test [16] was inactive. Moreover, the inhibition in test [5] is 92% (active); in test [13], 29.4% (active).

Regarding `CC(=O)Nc1ccc(S(=O)(=O)Nc2nc3ccc(C)cc3s2)cc1`, the result in test [1], in [2], in test [3], in test [4], in test [6] and in [7] was inactive. For the same compound, the outcome in test [8], in [9], in test [10], in test [11], in [12] and in test [13] was inactive. Besides, the result in test [14], in test [15] and in [16] was inactive. The inhibition in [5] is 65% (active).

Take `COc1ccc2c(C)cc(N3CCCCCC3)nc2c1`: the outcome in test [1], in test [2], in test [3], in test [4], in test [7] and in [8] was inactive. For the same compound, the compound was called inactive in test [10], in test [11], in test [12], in test [14], in [15] and in test [16]. Also, the inhibition in test [5] is 96% (active); in test [6], 63% (active); in test [9], 33.5% (active); in test [13], 20.8% (active).

As for `COc1ccc(Nc2nc(NCC3CCCO3)c3ccccc3n2)c(OC)c1` (centres undefined), the result in [1], in test [2], in [3], in test [4], in test [7] and in test [8] was inactive. The result in [10], in test [11], in [12], in test [14], in [15] and in [16] was inactive. Also, the inhibition in [5] was 93% (active); in test [6], 50% (active); in test [9] it was 5.5% (active); in test [13], 41.4% (active).

In the case of `CCOC(=O)CSc1nc2ccccc2c(=O)n1CC1CCCC1`, the outcome in [1], in test [2], in test [3], in test [4], in [6] and in [7] was inactive. The result in [8], in [9], in test [10], in test [11], in test [12] and in [14] was inactive. Also, the outcome in [15] and in test [16] was inactive. The inhibition in test [5] is 84% (active); in test [13], 18.3% (active).
